In publication doi:10.1101/2024.03.05.583629 one finds binding signal data, which are given here for 39 sequences.

For this assay, the target named is pT7_6His-AlfaTag-HOXD13 (human, UniProt P35453 263-343). Description: PADIT-seq. Conditions: dsDNA, one strand shown.
pT7_6His-AlfaTag-HOXD13, sequence (P35453 263-343): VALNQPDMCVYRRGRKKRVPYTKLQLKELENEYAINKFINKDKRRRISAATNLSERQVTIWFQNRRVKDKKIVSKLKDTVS
Take “CTCGAGGATATCAAGATCTGGCCTCGGCGATGTAAAAGGAACCTCTAGCTAGCCGACTCACTATAGGGATAATCGCCCTGAGCAAAGACC”: the binding signal was found to be 0.79 ± 0.0749 log2FC.

Consider “CTCGAGGATATCAAGATCTGGCCTCGGCTTTTTACTCGGAACCTCTAGCTAGCCGACTCACTATAGGGATAATCGCCCTGAGCAAAGACC”, for which the binding signal was 0.725 ± 0.0977 log2FC.

Consider “CTCGAGGATATCAAGATCTGGCCTCGGCCTTTTAAAGGGAACCTCTAGCTAGCCGACTCACTATAGGGATAATCGCCCTGAGCAAAGACC”, for which the binding signal worked out at 2.37 ± 0.0692 log2FC.

In turn, “CTCGAGGATATCAAGATCTGGCCTCGGCATGATAAAAGGAACCTCTAGCTAGCCGACTCACTATAGGGATAATCGCCCTGAGCAAAGACC” registered a binding signal of 1.61 ± 0.0749 log2FC.

For “CTCGAGGATATCAAGATCTGGCCTCGGCCTTTTAAGAGGAACCTCTAGCTAGCCGACTCACTATAGGGATAATCGCCCTGAGCAAAGACC”, the binding signal amounted to 2.52 ± 0.0827 log2FC.

Sequence “CTCGAGGATATCAAGATCTGGCCTCGGCCTTTTAACGGGAACCTCTAGCTAGCCGACTCACTATAGGGATAATCGCCCTGAGCAAAGACC” yielded a binding signal of 1.98 ± 0.0882 log2FC.

“CTCGAGGATATCAAGATCTGGCCTCGGCGCCATAAAAGGAACCTCTAGCTAGCCGACTCACTATAGGGATAATCGCCCTGAGCAAAGACC” had a binding signal of 2.57 ± 0.0659 log2FC.

Sequence “CTCGAGGATATCAAGATCTGGCCTCGGCCTTTTATTGGGAACCTCTAGCTAGCCGACTCACTATAGGGATAATCGCCCTGAGCAAAGACC” registered a binding signal of 3.44 ± 0.0778 log2FC.

As for “CTCGAGGATATCAAGATCTGGCCTCGGCTTTTTATCTGGAACCTCTAGCTAGCCGACTCACTATAGGGATAATCGCCCTGAGCAAAGACC”, the binding signal is 0.754 ± 0.104 log2FC.

As for “CTCGAGGATATCAAGATCTGGCCTCGGCTTTTTAGCCGGAACCTCTAGCTAGCCGACTCACTATAGGGATAATCGCCCTGAGCAAAGACC”, the binding signal is -0.442 ± 0.12 log2FC.

For “CTCGAGGATATCAAGATCTGGCCTCGGCATTTTATTGGGAACCTCTAGCTAGCCGACTCACTATAGGGATAATCGCCCTGAGCAAAGACC”, the binding signal was determined as 3.32 ± 0.0805 log2FC.

In the case of “CTCGAGGATATCAAGATCTGGCCTCGGCATTTTAGTGGGAACCTCTAGCTAGCCGACTCACTATAGGGATAATCGCCCTGAGCAAAGACC”, the binding signal amounted to 1.61 ± 0.0939 log2FC.

For the sequence “CTCGAGGATATCAAGATCTGGCCTCGGCGTTTTACCCGGAACCTCTAGCTAGCCGACTCACTATAGGGATAATCGCCCTGAGCAAAGACC”, the binding signal is -0.0427 ± 0.101 log2FC.

In the case of “CTCGAGGATATCAAGATCTGGCCTCGGCGCTGTAAAAGGAACCTCTAGCTAGCCGACTCACTATAGGGATAATCGCCCTGAGCAAAGACC”, the binding signal was found to be 2.11 ± 0.0786 log2FC.

In turn, “CTCGAGGATATCAAGATCTGGCCTCGGCAGTCCACGCGGAACCTCTAGCTAGCCGACTCACTATAGGGATAATCGCCCTGAGCAAAGACC” came in with a binding signal of -0.993 ± 0.114 log2FC.

Sequence “CTCGAGGATATCAAGATCTGGCCTCGGCGTTTTACAAGGAACCTCTAGCTAGCCGACTCACTATAGGGATAATCGCCCTGAGCAAAGACC” yielded a binding signal of 3.54 ± 0.0799 log2FC.

Sequence “CTCGAGGATATCAAGATCTGGCCTCGGCCTTTTAAATGGAACCTCTAGCTAGCCGACTCACTATAGGGATAATCGCCCTGAGCAAAGACC” had a binding signal of 2.36 ± 0.0747 log2FC.

“CTCGAGGATATCAAGATCTGGCCTCGGCATTTTAGTAGGAACCTCTAGCTAGCCGACTCACTATAGGGATAATCGCCCTGAGCAAAGACC”: the binding signal turned out to be 1.68 ± 0.0834 log2FC.

For “CTCGAGGATATCAAGATCTGGCCTCGGCGGACCACGCGGAACCTCTAGCTAGCCGACTCACTATAGGGATAATCGCCCTGAGCAAAGACC”, the binding signal is -0.846 ± 0.11 log2FC.

In turn, “CTCGAGGATATCAAGATCTGGCCTCGGCAATATAAAAGGAACCTCTAGCTAGCCGACTCACTATAGGGATAATCGCCCTGAGCAAAGACC” yielded a binding signal of 2.41 ± 0.0826 log2FC.

The sequence “CTCGAGGATATCAAGATCTGGCCTCGGCGTTTTAGGTGGAACCTCTAGCTAGCCGACTCACTATAGGGATAATCGCCCTGAGCAAAGACC” returned a binding signal of -0.0193 ± 0.12 log2FC.

Turning to “CTCGAGGATATCAAGATCTGGCCTCGGCGTTTTATATGGAACCTCTAGCTAGCCGACTCACTATAGGGATAATCGCCCTGAGCAAAGACC”, the binding signal was determined as 3.04 ± 0.0717 log2FC.

“CTCGAGGATATCAAGATCTGGCCTCGGCAGCTTAAAAGGAACCTCTAGCTAGCCGACTCACTATAGGGATAATCGCCCTGAGCAAAGACC”: the binding signal was found to be 0.129 ± 0.0835 log2FC.

The sequence “CTCGAGGATATCAAGATCTGGCCTCGGCCGCCCAAATGGAACCTCTAGCTAGCCGACTCACTATAGGGATAATCGCCCTGAGCAAAGACC” showed a binding signal of -0.854 ± 0.128 log2FC.

On to “CTCGAGGATATCAAGATCTGGCCTCGGCTCAGTAAAAGGAACCTCTAGCTAGCCGACTCACTATAGGGATAATCGCCCTGAGCAAAGACC”, for which the binding signal is 1.56 ± 0.0915 log2FC.

In turn, “CTCGAGGATATCAAGATCTGGCCTCGGCCGCCCAAGCGGAACCTCTAGCTAGCCGACTCACTATAGGGATAATCGCCCTGAGCAAAGACC” returned a binding signal of -0.698 ± 0.123 log2FC.

“CTCGAGGATATCAAGATCTGGCCTCGGCCCAATAAAAGGAACCTCTAGCTAGCCGACTCACTATAGGGATAATCGCCCTGAGCAAAGACC”: the binding signal came out at 2.95 ± 0.095 log2FC.

The sequence “CTCGAGGATATCAAGATCTGGCCTCGGCTTTTTACATGGAACCTCTAGCTAGCCGACTCACTATAGGGATAATCGCCCTGAGCAAAGACC” returned a binding signal of 2.12 ± 0.0858 log2FC.

“CTCGAGGATATCAAGATCTGGCCTCGGCCGCGTAAAAGGAACCTCTAGCTAGCCGACTCACTATAGGGATAATCGCCCTGAGCAAAGACC” registered a binding signal of 1.44 ± 0.0853 log2FC.

“CTCGAGGATATCAAGATCTGGCCTCGGCCGCCCAAAGGGAACCTCTAGCTAGCCGACTCACTATAGGGATAATCGCCCTGAGCAAAGACC” displayed a binding signal of -0.802 ± 0.123 log2FC.

Sequence “CTCGAGGATATCAAGATCTGGCCTCGGCATTTTACCGGGAACCTCTAGCTAGCCGACTCACTATAGGGATAATCGCCCTGAGCAAAGACC” displayed a binding signal of 1.17 ± 0.0862 log2FC.

For the sequence “CTCGAGGATATCAAGATCTGGCCTCGGCTTTTTAGATGGAACCTCTAGCTAGCCGACTCACTATAGGGATAATCGCCCTGAGCAAAGACC”, the binding signal amounted to 0.28 ± 0.11 log2FC.

Turning to “CTCGAGGATATCAAGATCTGGCCTCGGCCGCCCATAGGGAACCTCTAGCTAGCCGACTCACTATAGGGATAATCGCCCTGAGCAAAGACC”, the binding signal is -0.685 ± 0.116 log2FC.

For “CTCGAGGATATCAAGATCTGGCCTCGGCTGTCCACGCGGAACCTCTAGCTAGCCGACTCACTATAGGGATAATCGCCCTGAGCAAAGACC”, the binding signal is -0.737 ± 0.124 log2FC.

“CTCGAGGATATCAAGATCTGGCCTCGGCTAGCCACGCGGAACCTCTAGCTAGCCGACTCACTATAGGGATAATCGCCCTGAGCAAAGACC” had a binding signal of -1.07 ± 0.127 log2FC.

For “CTCGAGGATATCAAGATCTGGCCTCGGCACGGTAAAAGGAACCTCTAGCTAGCCGACTCACTATAGGGATAATCGCCCTGAGCAAAGACC”, the binding signal came to 0.528 ± 0.077 log2FC.

“CTCGAGGATATCAAGATCTGGCCTCGGCTTTTTACCGGGAACCTCTAGCTAGCCGACTCACTATAGGGATAATCGCCCTGAGCAAAGACC” displayed a binding signal of 0.978 ± 0.0873 log2FC.

Sequence “CTCGAGGATATCAAGATCTGGCCTCGGCGCGTATGCGGGAACCTCTAGCTAGCCGACTCACTATAGGGATAATCGCCCTGAGCAAAGACC” yielded a binding signal of -1.09 ± 0.121 log2FC.

“CTCGAGGATATCAAGATCTGGCCTCGGCCTTTTACCAGGAACCTCTAGCTAGCCGACTCACTATAGGGATAATCGCCCTGAGCAAAGACC” returned a binding signal of 0.296 ± 0.0912 log2FC.
